# Compounds without any hit were thinned out: in the full panel of roughly 83,000, 20% have a hit.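 Plates (96-well) were seeded with cells, treated with compound at one concentration, and incubated for 48 hours before percent growth was determined.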 Unmarked numbers belong to inactive results. Calls of active or inactive are those of the source. How the source made its calls: active means growth percent below 10; inactive means the rest.
# Tests used:
# Assay in all cases: NCI-60 one-dose screen, 48 h (100 = growth as untreated, 0 = no growth, -100 = all killed)
# Settings in all cases: 10 µM unless noted
# [1] = system: NCI-H23 lung
# [2] = system: NCI-H226 lung
# [3] = system: NCI-H322M lung
# [4] = system: HOP-62 NSCLC
# [5] = system: NCI-H460 lung
# [6] = system: HOP-92 NSCLC
# [7] = system: NCI-H522 lung
# [8] = system: A549/ATCC NSCLC
# [9] = system: 786-0 renal
# [10] = system: COLO 205 colon
# [11] = system: DU-145 prostate
# [12] = system: K-562 leukemia
# [13] = system: MALME-3M melanoma
# [14] = system: MDA-MB-231 breast
# [15] = system: RXF 393 renal
# [16] = system: SF-268 CNS
# [17] = system: SF-295 CNS
# [18] = system: SF-539 CNS
# [19] = system: UACC-257 melanoma
# [20] = system: M14 melanoma
SMILES,growth [1],growth [2],growth [3],growth [4],growth [5],growth [6],growth [7],growth [8],growth [9],growth [10],growth [11],growth [12],growth [13],growth [14],growth [15],growth [16],growth [17],growth [18],growth [19],growth [20]
COc1ccc(C2CC(c3ccc4ccccc4c3)=NN2/C=C2\SC(=S)N(NC(=O)Cc3ccccc3Nc3c(Cl)cccc3Cl)C2=O)cc1 (configuration not stated),40.5%,45.9%,42.8%,23.7%,9.42% (active),38.5%,-15.4% (active),23.6%,13.8%,55.6%,12.2%,10.6%,52.9%,41%,-8.96% (active),34.6%,14.1%,-16.9% (active),56.2%,-25.1% (active)
O=C(N/N=C/c1ccccc1O)c1ccccc1Nc1ccnc(C(F)(F)F)c1,30.2%,-11.7% (active),13.1%,-5.32% (active),-13.2% (active),7.01% (active),24%,10.4%,0.0938% (active),14.7%,27.3%,17.7%,-0.966% (active),40.4%,18.7%,14.6%,7.17% (active),0.988% (active),-0.662% (active),-14.3% (active)
C=CC(=O)Nc1cccc(-c2nc(SC)nc(NCCc3ccc(OC)c(OC)c3)c2C#N)c1,47.6%,40.8%,90.9%,75.1%,74.6%,62.2%,39.2%,46.9%,68.2%,77.8%,56.9%,31.2%,54.8%,64.1%,59.4%,61.9%,43%,65.6%,29.7%,26.9%
CCCn1c(=O)[nH]c(N)c([C@H]2c3ccccc3Oc3[nH]c(=O)n(CCC)c(=O)c32)c1=O,86.2%,102%,85.4%,90.8%,111%,102%,20.7%,84.8%,82.7%,86.4%,75.1%,52.6%,78.4%,81.8%,98.2%,94.4%,88.1%,100%,76.3%,
O=C1/C(=C(/c2ccccc2)N2CCOCC2)Cc2ccccc21,54.1%,58.8%,98.3%,81.8%,81%,8.98% (active),-63.6% (active),77.2%,7.77% (active),-48.4% (active),-42.4% (active),35.2%,9.61% (active),8.95% (active),42%,11.3%,75.8%,-45.6% (active),65.4%,
COc1cc2nc(N3CCCC3)nc(NCCc3ccccc3)c2cc1OC,59.5%,90.5%,75.2%,68.5%,10.1%,74.6%,61.7%,18.5%,81.5%,-84.8% (active),37.6%,-19.3% (active),82.1%,59.3%,67.9%,87.2%,80%,86.1%,115%,
CC1SC(c2ccc(N(C)C)cc2)N(NC(=O)C(O)(c2ccccc2)c2ccccc2)C1=O (configuration not stated),98.5%,105%,81%,97.1%,144%,74.6%,84.6%,79.6%,97.7%,102%,97.2%,86.1%,87.6%,99.1%,118%,141%,27.9%,96.7%,106%,96%
Cc1[nH]c(-c2cc(N)ccc2Cl)c2c1C(=O)CCCC2,36.3%,36.1%,40.8%,15.9%,57.3%,24.5%,16.2%,45.2%,40.1%,22.6%,66.3%,23.2%,32.4%,22%,19.6%,53.5%,31.8%,25.3%,18.6%,39.3%
c1ccc(-c2c(-c3ccccc3)[n+](Cc3ccc4ccccc4c3)c(-c3ccc(-c4nc5ccccc5s4)cc3)n2Cc2ccc3ccccc3c2)cc1,-82.1% (active),-79.2% (active),-92.1% (active),-90% (active),-67.3% (active),-85.4% (active),-81.3% (active),-77.1% (active),-75.4% (active),-86.1% (active),-95.4% (active),-25.2% (active),-78% (active),-84.3% (active),-95.6% (active),-76.9% (active),-99.6% (active),-88.9% (active),-87.5% (active),-80.4% (active)
Cc1ccc2c(C(C[N+](=O)[O-])c3ccccc3F)c(-c3ccccc3)[nH]c2c1 (configuration not stated),56.9%,58.6%,68.5%,36.2%,20.9%,45.8%,-17.2% (active),35.2%,56.7%,32.3%,66.2%,11.8%,46.1%,61.4%,63.6%,46.7%,17.6%,52.3%,46.9%,26.2%
O=C(COc1ccc(-c2nc3cc(Cl)c(Cl)cc3[nH]2)cc1)N=Nc1c(O)[nH]c2ccccc12,31.8%,-30.2% (active),4.51% (active),50.1%,-69.6% (active),-33.3% (active),13.6%,29%,-44.8% (active),12.6%,-20.7% (active),10.8%,-68.9% (active),-50.2% (active),-5.96% (active),-64.5% (active),5.99% (active),41.4%,54.4%,-22.1% (active)
Cn1nc(N)c2cc([C@@H]3Nc4ccc5[nH]ncc5c4[C@H]4C5CCC(C5)[C@@H]34)ccc21 (some centres not stated),26.9%,30.6%,48.9%,46.9%,2.68% (active),105%,17.9%,28.5%,34.7%,2.47% (active),18.8%,9.76% (active),52.7%,48.5%,-11.1% (active),42.5%,9.61% (active),-15.5% (active),77.4%,3.16% (active)
Nc1n[nH]c2ccc([C@@H]3Nc4cc5c(cc4[C@H]4C6CCC(C6)[C@@H]34)C(=O)NC5)cc12 (some centres not stated),28.3%,4.99% (active),42.1%,39.4%,1.7% (active),75.3%,16.9%,26.4%,17.3%,-40.1% (active),-17.9% (active),7.25% (active),49.8%,37.9%,27.1%,22.8%,10.8%,-24.9% (active),76.7%,7.72% (active)
C#Cc1cccc(NC(=O)c2ccccc2NC(=O)C=C)c1,97.1% [8.25 µM],97.6% [8.25 µM],101% [8.25 µM],92.9% [8.25 µM],103% [8.25 µM],92.8% [8.25 µM],80.5% [8.25 µM],98.1% [8.25 µM],89.9% [8.25 µM],109% [8.25 µM],95.6% [8.25 µM],98.8% [8.25 µM],102% [8.25 µM],102% [8.25 µM],120% [8.25 µM],95.6% [8.25 µM],105% [8.25 µM],92% [8.25 µM],104% [8.25 µM],103% [8.25 µM]
COc1ccc(-n2nc(C)c3c(Oc4ccc(NC(=O)Nc5c(Cl)cccc5Cl)cc4)ncnc32)cc1,98.3%,107%,96.8%,97.7%,101%,98%,93.6%,103%,110%,99%,105%,104%,99.4%,101%,107%,93.6%,100%,96.7%,102%,110%

# — PubChem BioAssay (NCI)
